# Experimental data from PubChem BioAssay (NCI).
# This is part of a sample that, as a whole, favours compounds with a hit. Of some 83,000 tested, about 20% had one in any assay.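 Values shown are percent growth following 48 h exposure of cells in 96-well plates to a single concentration of compound; below 10 was considered active.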 Unmarked numbers belong to inactive results. Active and inactive are the calls of the source.
# System: OVCAR-5 ovarian
# Assay: NCI-60 one-dose screen, 48 h (100 = growth as untreated, 0 = no growth, -100 = all killed)
# Settings: 10 µM unless noted
row,Compound,growth
1,COc1ccc(O)c(-c2cc(-c3ccccc3)c(C#N)c(=O)[nH]2)c1,124%
2,CN(C)c1ccc(/C=C2\C=C(c3ccccc3)N(CCc3ccccc3)C2=O)cc1,98.7%
3,O=c1oc2ccc(Cl)cc2cc1-c1cs/c(=N/N=C\c2ccc(Cl)cc2)n1/N=C/c1ccc(Cl)cc1,107%
4,O=C1c2ccccc2C2(c3ccc(O)cc3)c3ccccc3Oc3cccc1c32 (stereo not drawn),30.7%
5,c1ccc([P+](CCCc2n(Cc3ccc4ccccc4c3)c3ccccc3[n+]2Cc2ccc3ccccc3c2)(c2ccccc2)c2ccccc2)cc1,60.1%
6,C/C(Cc1ccc(Cl)cc1)=C(/c1ccc(Cl)cc1)c1ccc(OCCN(C)C)cc1,81.2%
7,COc1cc2c(cc1OC)-c1ccc3cc4c(cc3c1N(CCCN1CCCCC1)C2)OCO4,74.7%
8,COc1ccc(C(=O)/C=C/c2cc3c(c(OC)c2)OCC(=O)N3)cc1,45.7%
9,Cn1nnnc1-c1ccc(N)cc1,94.1%
10,CCCCNCC(=O)Nc1ccc(C(=O)OCC)cc1,109%
11,CCCCCOC(=O)c1ccc(NC(=O)CNCC(C)C)cc1,98.9%
12,Cc1nc(Nc2cccc(NC(=O)Nc3ccc(Cl)cc3)c2)c2ccccc2n1,106%
13,C=C(Cl)COC(=O)C(C)(C)O,102%
14,CCNCCNc1cc(-c2ccc(Cl)cc2)c(C#N)c2nc3ccccc3n12,4.7% (active)
15,O=C1NCC(=O)N(Cc2ccco2)[C@H]1Cc1ccccc1,106%
16,Cc1ccc(NC(=O)C(Cl)Cl)cc1,98.5%
17,CCOc1cccnc1/C=N/NC(N)=S,66.2%
18,O=C(c1ccccc1)c1ccc(Cl)c([N+](=O)[O-])c1,99.1%
19,CCN(CC)CC(=O)Nc1cccc(C(=O)OC(C)C)c1,104%
20,CCOC(=O)C(O)C(O)(c1ccccc1)c1ccccc1 (stereo not drawn),90.4%

row,Compound,growth
1,C[C@@H]1C(=O)N(C[C@@H](Cc2ccccc2)NC(=O)OCc2ccccc2)[C@]1(Cc1ccccc1)C(=O)OCc1ccccc1,69.1%
2,CC1(C)N=C(N)N=C(N)N1c1cccc(CN)c1,89.2%
3,CC(c1ccc(-n2cccn2)cc1)c1cnc(N2CCc3ccc(C(N)=O)cc3C2)s1 (stereo not drawn),92.8%
4,COc1ccc(OC)c(Nc2nc3nonc3nc2Nc2cccc(Br)c2)c1,9% (active)
5,N#Cc1c(N)nc2c(nnn2-c2cccc(Br)c2)c1N,108%
6,[2H]c1nc(Nc2ncc(F)c(-c3cc(F)c4nc(C)n(C(C)C)c4c3)n2)c([2H])c([2H])c1CN1CCN(C([2H])([2H])C([2H])([2H])[2H])CC1,55.6%
7,Cc1c(C(=O)O)nnn1-c1nccs1,104%
8,CCNCCNc1cc(-c2ccc(C(=O)OC)cc2)c(C#N)c2nc3ccccc3n12,102%
9,CO[C@H]1/C=C/O[C@@]2(C)Oc3c(C)c(O)c4c(c3C2=O)C(=O)C(/C=N/N(c2ccccc2)c2ccccc2)=C(NC(=O)/C(C)=C\C=C\[C@H](C)[C@H](O)[C@@H](C)[C@@H](O)[C@@H](C)[C@H](OC(C)=O)[C@@H]1C)C4=O,-43.7% (active)
10,O[C@H]1CO[C@H]2[C@@H]1OC[C@@H]2Oc1ccc(Nc2nc(Nc3ccc(F)c(Cl)c3)ncc2F)cc1Cl,105%
11,CCNCCNc1cc(-c2cccc(C(F)(F)F)c2)c(C#N)c2nc3ccccc3n12,-79.3% (active)
12,CN(C)CCN1C(=O)c2cccc3c(-c4ccc(-c5nc6c7ccccc7c7ccccc7c6[nH]5)cc4)ccc(c23)C1=O,123%
13,CCOC(=O)c1c(C)nc2c(c1N)/C(=C/c1ccc(OC)cc1)C(=O)N2Cc1ccc(F)cc1,-45.2% (active)
14,CSc1ccc(Cl)c(C(=O)Nc2sccc2C(N)=O)c1,98.2%
15,CN1C[C@@H](c2ccc(Cl)cc2)[C@]2(NC(=S)N(c3ccc(F)c(Cl)c3)C2=O)[C@@]12C(=O)NC1C=CC(Cl)=C[C@H]12 (stereo partly drawn),52.8%
16,O=C(Nc1ccccc1)c1sc(-c2cccc(C(F)(F)F)c2)cc1O,104%
17,NS(=O)(=O)c1cn(-c2ncnc3nc[nH]c23)ccc1=O,93.1%
18,Nc1c(C(=O)c2ccccc2)nnc2ncnn12,121%
19,CCCCCCCSc1ccc(C(=O)O)cc1,110%

# System: OVCAR-4 ovarian
# Assay: as above
# Settings: 10 µM unless noted
row,Compound,growth
1,COc1ccc(O)c(-c2cc(-c3ccccc3)c(C#N)c(=O)[nH]2)c1,97.4%
2,CN(C)c1ccc(/C=C2\C=C(c3ccccc3)N(CCc3ccccc3)C2=O)cc1,-11.6% (active)
3,O=c1oc2ccc(Cl)cc2cc1-c1cs/c(=N/N=C\c2ccc(Cl)cc2)n1/N=C/c1ccc(Cl)cc1,98.5%
4,O=C1c2ccccc2C2(c3ccc(O)cc3)c3ccccc3Oc3cccc1c32 (stereo not drawn),86.9%
5,c1ccc([P+](CCCc2n(Cc3ccc4ccccc4c3)c3ccccc3[n+]2Cc2ccc3ccccc3c2)(c2ccccc2)c2ccccc2)cc1,74.4%
6,C/C(Cc1ccc(Cl)cc1)=C(/c1ccc(Cl)cc1)c1ccc(OCCN(C)C)cc1,40.3%
7,COc1cc2c(cc1OC)-c1ccc3cc4c(cc3c1N(CCCN1CCCCC1)C2)OCO4,63.4%
8,COc1ccc(C(=O)/C=C/c2cc3c(c(OC)c2)OCC(=O)N3)cc1,53.7%
9,Cn1nnnc1-c1ccc(N)cc1,100%
10,CCCCNCC(=O)Nc1ccc(C(=O)OCC)cc1,114%
11,CCCCCOC(=O)c1ccc(NC(=O)CNCC(C)C)cc1,101%
12,Cc1nc(Nc2cccc(NC(=O)Nc3ccc(Cl)cc3)c2)c2ccccc2n1,47.8%
13,C=C(Cl)COC(=O)C(C)(C)O,93.3%
14,CCNCCNc1cc(-c2ccc(Cl)cc2)c(C#N)c2nc3ccccc3n12,-9.51% (active)
15,O=C1NCC(=O)N(Cc2ccco2)[C@H]1Cc1ccccc1,103%
16,Cc1ccc(NC(=O)C(Cl)Cl)cc1,116%
17,CCOc1cccnc1/C=N/NC(N)=S,26.5%
18,O=C(c1ccccc1)c1ccc(Cl)c([N+](=O)[O-])c1,99.5%
19,CCN(CC)CC(=O)Nc1cccc(C(=O)OC(C)C)c1,103%
20,CCOC(=O)C(O)C(O)(c1ccccc1)c1ccccc1 (stereo not drawn),111%

row,Compound,growth
1,C[C@@H]1C(=O)N(C[C@@H](Cc2ccccc2)NC(=O)OCc2ccccc2)[C@]1(Cc1ccccc1)C(=O)OCc1ccccc1,1.48% (active)
2,CC1(C)N=C(N)N=C(N)N1c1cccc(CN)c1,93.8%
3,CC(c1ccc(-n2cccn2)cc1)c1cnc(N2CCc3ccc(C(N)=O)cc3C2)s1 (stereo not drawn),42%
4,COc1ccc(OC)c(Nc2nc3nonc3nc2Nc2cccc(Br)c2)c1,12.1%
5,N#Cc1c(N)nc2c(nnn2-c2cccc(Br)c2)c1N,107%
6,[2H]c1nc(Nc2ncc(F)c(-c3cc(F)c4nc(C)n(C(C)C)c4c3)n2)c([2H])c([2H])c1CN1CCN(C([2H])([2H])C([2H])([2H])[2H])CC1,74.2%
7,Cc1c(C(=O)O)nnn1-c1nccs1,96.7%
8,CCNCCNc1cc(-c2ccc(C(=O)OC)cc2)c(C#N)c2nc3ccccc3n12,-19.2% (active)
9,CO[C@H]1/C=C/O[C@@]2(C)Oc3c(C)c(O)c4c(c3C2=O)C(=O)C(/C=N/N(c2ccccc2)c2ccccc2)=C(NC(=O)/C(C)=C\C=C\[C@H](C)[C@H](O)[C@@H](C)[C@@H](O)[C@@H](C)[C@H](OC(C)=O)[C@@H]1C)C4=O,9.98% (active)
10,O[C@H]1CO[C@H]2[C@@H]1OC[C@@H]2Oc1ccc(Nc2nc(Nc3ccc(F)c(Cl)c3)ncc2F)cc1Cl,96.9%
11,CCNCCNc1cc(-c2cccc(C(F)(F)F)c2)c(C#N)c2nc3ccccc3n12,-83% (active)
12,CN(C)CCN1C(=O)c2cccc3c(-c4ccc(-c5nc6c7ccccc7c7ccccc7c6[nH]5)cc4)ccc(c23)C1=O,-2.99% (active)
13,CCOC(=O)c1c(C)nc2c(c1N)/C(=C/c1ccc(OC)cc1)C(=O)N2Cc1ccc(F)cc1,20.9%
14,CSc1ccc(Cl)c(C(=O)Nc2sccc2C(N)=O)c1,83.5%
15,CN1C[C@@H](c2ccc(Cl)cc2)[C@]2(NC(=S)N(c3ccc(F)c(Cl)c3)C2=O)[C@@]12C(=O)NC1C=CC(Cl)=C[C@H]12 (stereo partly drawn),57%
16,O=C(Nc1ccccc1)c1sc(-c2cccc(C(F)(F)F)c2)cc1O,76.1%
17,NS(=O)(=O)c1cn(-c2ncnc3nc[nH]c23)ccc1=O,95.1%
18,Nc1c(C(=O)c2ccccc2)nnc2ncnn12,116%
19,CCCCCCCSc1ccc(C(=O)O)cc1,93.9%
